This note sets out measurements from article PMC11574364.

What all share (test): protein domain microarray probed with biotinylated miRNA; Domain array: 20 mM Tris-HCl pH 7.4, 200 mM KCl, 0.2 mM EDTA, 0.05% NP40, 2 ug/ul heparin, overnight 4 C. ORF array: PBS pH 7.0 with RNase inhibitor, 100 ng RNA; high values mean tight binding
What all share (conditions): ssRNA

One assay concerns the target T1, RKHD1 (Homo sapiens, UniProt Q86XN8).
T1 sequence: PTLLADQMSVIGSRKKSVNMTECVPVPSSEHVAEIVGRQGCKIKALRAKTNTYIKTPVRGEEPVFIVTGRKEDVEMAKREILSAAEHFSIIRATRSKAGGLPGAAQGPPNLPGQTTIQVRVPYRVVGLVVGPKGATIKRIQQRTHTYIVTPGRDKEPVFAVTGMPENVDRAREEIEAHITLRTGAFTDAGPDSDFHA

The target of a further assay is T2, RBMS3 (Homo sapiens, UniProt Q6XE24).
T2 sequence: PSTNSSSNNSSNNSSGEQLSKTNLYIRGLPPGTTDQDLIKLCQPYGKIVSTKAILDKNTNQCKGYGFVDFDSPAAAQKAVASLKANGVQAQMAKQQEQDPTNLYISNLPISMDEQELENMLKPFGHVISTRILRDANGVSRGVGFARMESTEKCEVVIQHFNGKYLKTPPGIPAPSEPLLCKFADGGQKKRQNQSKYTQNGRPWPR

The next assay addresses SAFB1 (Homo sapiens, UniProt Q15424).
The next assay has as its target T3, PSF (Homo sapiens, UniProt P23246).
T3 sequence: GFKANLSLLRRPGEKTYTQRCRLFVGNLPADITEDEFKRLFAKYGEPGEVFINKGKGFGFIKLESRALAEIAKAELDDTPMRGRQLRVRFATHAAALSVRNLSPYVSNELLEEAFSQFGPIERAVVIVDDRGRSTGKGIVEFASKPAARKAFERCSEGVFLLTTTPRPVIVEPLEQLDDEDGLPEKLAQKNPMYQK

For a further assay, the target named is T4, ADAR(1) (Homo sapiens, UniProt P55265).
T4 sequence: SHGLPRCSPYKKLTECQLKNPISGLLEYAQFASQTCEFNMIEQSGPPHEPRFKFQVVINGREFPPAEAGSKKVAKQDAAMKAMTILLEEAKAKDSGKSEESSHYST

The target in a further assay is T5, ANKRD17 (Homo sapiens, UniProt O75179).
T5 sequence: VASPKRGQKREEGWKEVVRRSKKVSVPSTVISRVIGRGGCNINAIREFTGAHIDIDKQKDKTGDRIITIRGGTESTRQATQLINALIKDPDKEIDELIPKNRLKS

A further assay deals with T6, YTHDC2 (Homo sapiens, UniProt Q9H6S0).
T6 sequence: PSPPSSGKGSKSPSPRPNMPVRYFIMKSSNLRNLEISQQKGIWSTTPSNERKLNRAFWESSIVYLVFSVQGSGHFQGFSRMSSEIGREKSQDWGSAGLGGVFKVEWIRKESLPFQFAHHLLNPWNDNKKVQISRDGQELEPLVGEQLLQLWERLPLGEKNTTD

Another assay deals with VIGILIN(11-14) (Homo sapiens, UniProt Q00341).
The next assay addresses T7, RBM20 (Homo sapiens, UniProt Q5T481).
T7 sequence: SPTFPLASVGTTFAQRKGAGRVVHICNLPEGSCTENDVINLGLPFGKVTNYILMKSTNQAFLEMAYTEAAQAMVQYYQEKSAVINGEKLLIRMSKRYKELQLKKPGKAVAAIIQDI

For a further assay, the target named is T8, RNPC3(1) (Homo sapiens, UniProt Q96LT9).
T8 sequence: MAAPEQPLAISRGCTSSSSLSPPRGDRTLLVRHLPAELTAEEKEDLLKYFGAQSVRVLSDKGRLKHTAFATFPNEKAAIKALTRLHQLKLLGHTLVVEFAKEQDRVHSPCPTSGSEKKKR

Chain of VIGILIN(11-14) (Q00341 861-1229): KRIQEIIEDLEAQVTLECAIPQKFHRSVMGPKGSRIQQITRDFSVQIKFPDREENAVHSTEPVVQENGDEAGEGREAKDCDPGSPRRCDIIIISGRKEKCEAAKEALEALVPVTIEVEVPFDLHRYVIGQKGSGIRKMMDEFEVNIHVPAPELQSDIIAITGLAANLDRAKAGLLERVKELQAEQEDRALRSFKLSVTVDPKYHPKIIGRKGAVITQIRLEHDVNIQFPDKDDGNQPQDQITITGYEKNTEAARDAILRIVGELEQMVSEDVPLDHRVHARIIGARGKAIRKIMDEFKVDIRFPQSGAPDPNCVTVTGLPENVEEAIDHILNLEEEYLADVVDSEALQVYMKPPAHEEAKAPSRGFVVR
Chain of SAFB1 (Q15424 380-500): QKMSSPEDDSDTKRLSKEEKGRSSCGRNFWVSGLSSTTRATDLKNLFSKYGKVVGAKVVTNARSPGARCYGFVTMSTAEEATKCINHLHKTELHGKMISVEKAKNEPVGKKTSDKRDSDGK

In the case of UAGCUUAUCAGACUGAUGUUGA, the binding signal is 977 ± 62.8 fluorescence intensity with RKHD1, 45.1 ± 0.672 fluorescence intensity with RBMS3 and 37.5 ± 1.2 fluorescence intensity with SAFB1.

For UGAGGUAGUAGGUUGUAUGGUU, the binding signal amounted to 837 ± 12.7 fluorescence intensity in the assay with PSF; 27.9 ± 1.27 fluorescence intensity in the assay with ADAR(1); 1910 ± 204 fluorescence intensity with RKHD1; 51.9 ± 4.92 fluorescence intensity in the assay with ANKRD17; 363 ± 14.3 fluorescence intensity in the assay with RBMS3; 143 ± 6.97 fluorescence intensity in the assay with YTHDC2. Besides, the binding signal with VIGILIN(11-14) is 911 ± 66.7 fluorescence intensity; with RBM20, 53.6 ± 5.51 fluorescence intensity; with SAFB1, 299 ± 26.8 fluorescence intensity; with RNPC3(1) it was 192 ± 55.7 fluorescence intensity.

As for CAGUGCAAUGAUGAAAGGGCAU, the binding signal with PSF came out at 80.6 ± 13.1 fluorescence intensity; with RKHD1 it was 1330 ± 109 fluorescence intensity; with ANKRD17, 37 ± 2.43 fluorescence intensity; with RBMS3, 211.2 ± 1.16 fluorescence intensity; in the assay with YTHDC2, 65.2 ± 5.22 fluorescence intensity; with VIGILIN(11-14), 287 ± 28.5 fluorescence intensity. For the same sequence, the binding signal in the assay with RBM20 was 34.77 ± 0.255 fluorescence intensity; in the assay with SAFB1, 228 ± 31.6 fluorescence intensity; with RNPC3(1), 61.8 ± 4.94 fluorescence intensity.

Regarding UGAGGUAGUAGGUUGUGUGGUU, the binding signal in the assay with PSF is 1020 ± 15.7 fluorescence intensity; in the assay with ADAR(1), 30.1 ± 1.12 fluorescence intensity; in the assay with RKHD1, 1570 ± 135 fluorescence intensity; with ANKRD17, 94.6 ± 8.68 fluorescence intensity; in the assay with RBMS3, 564 ± 40.7 fluorescence intensity; with YTHDC2 it was 156 ± 16.8 fluorescence intensity. Besides, the binding signal was 968 ± 111 fluorescence intensity in the assay with VIGILIN(11-14), 66.7 ± 5.15 fluorescence intensity with RBM20, 633 ± 29.4 fluorescence intensity with SAFB1 and 391 ± 55.5 fluorescence intensity in the assay with RNPC3(1).

For the sequence AGAGGUAGUAGGUUGCAUAGUU, the binding signal with PSF is 905 ± 13.5 fluorescence intensity; in the assay with ADAR(1) it was 20.7 ± 1.3 fluorescence intensity; in the assay with RKHD1, 2940 ± 199 fluorescence intensity; with ANKRD17, 36.4 ± 1.75 fluorescence intensity; with RBMS3, 410 ± 20.1 fluorescence intensity; in the assay with YTHDC2, 114 ± 5.32 fluorescence intensity. Besides, the binding signal with VIGILIN(11-14) came out at 285 ± 6.8 fluorescence intensity; with RBM20, 39.7 ± 5.85 fluorescence intensity; in the assay with SAFB1, 280 ± 28.4 fluorescence intensity; with RNPC3(1), 201 ± 18.2 fluorescence intensity.

As for UGAGGUAGUAGGUUGUAUAGUU, the binding signal with PSF was determined as 265 ± 6.17 fluorescence intensity; in the assay with RKHD1, 1260 ± 32.7 fluorescence intensity; with ANKRD17 it was 26 ± 1.62 fluorescence intensity; in the assay with RBMS3, 86.8 ± 4.41 fluorescence intensity; with YTHDC2, 27.7 ± 2.35 fluorescence intensity; with VIGILIN(11-14), 145 ± 5.55 fluorescence intensity. The binding signal in the assay with SAFB1 was 94.4 ± 9.54 fluorescence intensity; in the assay with RNPC3(1) it was 38.5 ± 11.8 fluorescence intensity.
